Measurements reported in PubChem BioAssay (NCI).
The panel holds about 83,000 compounds, 20% with a hit somewhere; the sample as a whole holds those more often.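 Note: values are percent growth. 100 is the growth of untreated cells, values between 100 and 0 indicate rising inhibition; between -100 and 0 indicates cell death.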 Active and inactive are the calls of the source. How the source made its calls: active means growth percent below 10; inactive means the rest.

Legend:
Assay in all cases: NCI-60 one-dose screen, 48 h (100 = growth as untreated, 0 = no growth, -100 = all killed)
Conditions in all cases: 10 µM unless noted
HCT-15 colon = test system: HCT-15 colon
HT29 colon = test system: HT29 colon
SNB-19 CNS = test system: SNB-19 CNS
U251 CNS = test system: U251 CNS
PC-3 prostate = test system: PC-3 prostate
SK-MEL-5 melanoma = test system: SK-MEL-5 melanoma
UACC-62 melanoma = test system: UACC-62 melanoma
LOX IMVI melanoma = test system: LOX IMVI melanoma
SK-MEL-2 melanoma = test system: SK-MEL-2 melanoma
EKVX NSCLC = test system: EKVX NSCLC
SN12C renal = test system: SN12C renal
UO-31 renal = test system: UO-31 renal
TK-10 renal = test system: TK-10 renal
ACHN renal = test system: ACHN renal
CAKI-1 renal = test system: CAKI-1 renal
A498 renal = test system: A498 renal
CCRF-CEM leukemia = test system: CCRF-CEM leukemia
MOLT-4 leukemia = test system: MOLT-4 leukemia
SK-MEL-28 melanoma = test system: SK-MEL-28 melanoma

Measured: growth

Nc1cccc(-c2nc3sccn3c2-c2ccnc(NCCCNS(=O)(=O)c3cccc4ccccc34)n2)c1
inactive: HCT-15 colon 25.4% | HT29 colon 20.6% | SNB-19 CNS 55.6% | U251 CNS 49.3% | PC-3 prostate 31.2% | UACC-62 melanoma 22.2% | SK-MEL-2 melanoma 36.3% | EKVX NSCLC 56.7% | SN12C renal 39.3% | UO-31 renal 21.5% | TK-10 renal 76.5% | ACHN renal 31.6% | CAKI-1 renal 34.9% | A498 renal 29.8% | CCRF-CEM leukemia 16.1% | MOLT-4 leukemia 10.3%
active: SK-MEL-5 melanoma 4.1% | LOX IMVI melanoma 9.92%

COc1ccc(-c2cc3c(OC)c(OC)c(OC)cc3oc2=O)cc1
inactive: HCT-15 colon 37.9% | HT29 colon 12% | SNB-19 CNS 65.8% | U251 CNS 40.6% | PC-3 prostate 62.1% | SK-MEL-5 melanoma 14.4% | UACC-62 melanoma 40.2% | LOX IMVI melanoma 46.8% | SK-MEL-28 melanoma 67.5% | EKVX NSCLC 64.3% | SN12C renal 56.4% | UO-31 renal 77.9% | TK-10 renal 85% | ACHN renal 66.8% | CAKI-1 renal 57.1% | A498 renal 34.2% | MOLT-4 leukemia 64.7%

O=C(Nc1ccc2c(c1)OCCO2)C(=O)c1c[nH]c2ccccc12
active: HT29 colon 4.06%
inactive: HCT-15 colon 33.5% | SNB-19 CNS 46.9% | U251 CNS 34% | PC-3 prostate 28.9% | SK-MEL-5 melanoma 29.7% | UACC-62 melanoma 33.1% | LOX IMVI melanoma 36.1% | SK-MEL-28 melanoma 53% | EKVX NSCLC 52.9% | SN12C renal 42.4% | UO-31 renal 50.9% | TK-10 renal 75.1% | ACHN renal 57.4% | CAKI-1 renal 49.7% | A498 renal 26.3% | MOLT-4 leukemia 16.8%

COc1ccc(C(=O)N2NC(=O)/C(=C/c3ccccc3F)N=C2c2ccccc2)cc1
inactive: HCT-15 colon 112% | HT29 colon 113% | SNB-19 CNS 99% | U251 CNS 96.7% | PC-3 prostate 104% | SK-MEL-5 melanoma 113% | UACC-62 melanoma 102% | LOX IMVI melanoma 102% | SK-MEL-28 melanoma 112% | EKVX NSCLC 103% | SN12C renal 99% | UO-31 renal 89.8% | TK-10 renal 108% | ACHN renal 122% | CAKI-1 renal 98.9% | A498 renal 104% | MOLT-4 leukemia 109%

c1coc(CNc2ccnc(Nc3ccc(OCCN4CCCCC4)cc3)n2)c1
inactive: HCT-15 colon 89.6% | HT29 colon 57.6% | SNB-19 CNS 97.3% | U251 CNS 85.8% | PC-3 prostate 82.9% | SK-MEL-5 melanoma 80.3% | UACC-62 melanoma 93.6% | LOX IMVI melanoma 82.6% | SK-MEL-2 melanoma 104% | EKVX NSCLC 95.1% | SN12C renal 78% | UO-31 renal 71.2% | TK-10 renal 107% | ACHN renal 100% | CAKI-1 renal 92.3% | A498 renal 59.8% | CCRF-CEM leukemia 81.4% | MOLT-4 leukemia 81.1%

COc1ccc(C(=O)N2NC(=O)/C(=C/c3ccc(F)cc3)N=C2c2ccccc2)cc1
inactive: HCT-15 colon 73% | HT29 colon 94.6% | SNB-19 CNS 83.7% | U251 CNS 56.4% | PC-3 prostate 89.1% | SK-MEL-5 melanoma 96.1% | UACC-62 melanoma 77.4% | LOX IMVI melanoma 91.7% | SK-MEL-28 melanoma 102% | EKVX NSCLC 88.4% | SN12C renal 84.7% | UO-31 renal 91.7% | TK-10 renal 96.4% | ACHN renal 94.2% | CAKI-1 renal 86.1% | A498 renal 69.2% | MOLT-4 leukemia 42.4%

O=C(NNC(=O)N1c2ccccc2C=Cc2ccccc21)c1ccc2ccccc2c1
inactive: HCT-15 colon 95.4% | HT29 colon 88.6% | SNB-19 CNS 95.3% | U251 CNS 92.6% | PC-3 prostate 74.9% | SK-MEL-5 melanoma 92% | UACC-62 melanoma 81.1% | LOX IMVI melanoma 93.6% | SK-MEL-2 melanoma 98.5% | EKVX NSCLC 89% | SN12C renal 90.5% | UO-31 renal 88% | TK-10 renal 102% | ACHN renal 96.1% | CAKI-1 renal 96.8% | A498 renal 94.1% | CCRF-CEM leukemia 95% | MOLT-4 leukemia 94.9%

COc1ccc(/C=C/c2c(C(C)=O)c(C)nc3ccccc23)cc1
inactive: HCT-15 colon 95.8% | HT29 colon 80.1% | SNB-19 CNS 82.1% | U251 CNS 94.8% | PC-3 prostate 76.1% | SK-MEL-5 melanoma 33.3% | UACC-62 melanoma 52.4% | LOX IMVI melanoma 96.6% | SK-MEL-2 melanoma 75.8% | EKVX NSCLC 81.7% | SN12C renal 85.6% | UO-31 renal 65.1% | TK-10 renal 77.9% | ACHN renal 84.5% | CAKI-1 renal 81.4% | A498 renal 72.8% | CCRF-CEM leukemia 77.7% | MOLT-4 leukemia 73.1%

COc1ccc(-c2[nH]nc(N)c2-c2cc(OC)c3c(c2)OCO3)cc1
inactive: HCT-15 colon 46% | HT29 colon 26% | SNB-19 CNS 68.8% | U251 CNS 54.7% | PC-3 prostate 93.7% | SK-MEL-5 melanoma 54.2% | UACC-62 melanoma 37.2% | LOX IMVI melanoma 56.5% | SK-MEL-28 melanoma 60% | EKVX NSCLC 72.9% | SN12C renal 52% | UO-31 renal 68.1% | TK-10 renal 84.8% | ACHN renal 73.8% | A498 renal 43.2% | MOLT-4 leukemia 25.7%

O=[N+]([O-])c1ccc(C(c2ccccc2)c2ccccc2)cc1
inactive: HCT-15 colon 86.4% | HT29 colon 84.4% | SNB-19 CNS 96.9% | U251 CNS 102% | PC-3 prostate 94.1% | SK-MEL-5 melanoma 96.7% | UACC-62 melanoma 85.5% | LOX IMVI melanoma 69.7% | SK-MEL-2 melanoma 110% | EKVX NSCLC 94.8% | SN12C renal 92% | UO-31 renal 80.4% | TK-10 renal 96.4% | ACHN renal 90.3% | CAKI-1 renal 83.1% | A498 renal 91.3% | CCRF-CEM leukemia 97.8% | MOLT-4 leukemia 95.2%

COc1ccc(-c2cnoc2-c2ccc(OC)cc2O)cc1
active: A498 renal 7.36%
inactive: HCT-15 colon 26.7% | HT29 colon 24.1% | SNB-19 CNS 42.4% | U251 CNS 25.6% | PC-3 prostate 53.2% | SK-MEL-5 melanoma 15.8% | UACC-62 melanoma 28.9% | LOX IMVI melanoma 41.2% | SK-MEL-28 melanoma 45% | EKVX NSCLC 82.9% | SN12C renal 37.2% | UO-31 renal 74.5% | TK-10 renal 86.9% | ACHN renal 57.4% | CAKI-1 renal 45.2% | MOLT-4 leukemia 44.2%

Cc1ccc(S(=O)(=O)/C(=C\c2ccc(Cl)cc2)C(=O)c2ccccc2)cc1
inactive: HCT-15 colon 100% | HT29 colon 123% | SNB-19 CNS 95.7% | U251 CNS 102% | PC-3 prostate 96.4% | SK-MEL-5 melanoma 103% | UACC-62 melanoma 101% | LOX IMVI melanoma 104% | SK-MEL-28 melanoma 100% | SN12C renal 98.9% | UO-31 renal 90.1% | TK-10 renal 124% | ACHN renal 109% | CAKI-1 renal 87.3% | A498 renal 99.4% | CCRF-CEM leukemia 97.7% | MOLT-4 leukemia 99.1%

COc1ccc(C2=C(c3cc(OC)c(OC)c(OC)c3)C(=O)CC2)cc1
active: HT29 colon -5.43% | SK-MEL-5 melanoma -33.6% | A498 renal -4.31%
inactive: HCT-15 colon 24.2% | SNB-19 CNS 35.1% | U251 CNS 21.7% | PC-3 prostate 38.3% | UACC-62 melanoma 32.7% | LOX IMVI melanoma 19.6% | SK-MEL-28 melanoma 47.7% | EKVX NSCLC 40% | SN12C renal 26.4% | UO-31 renal 46.2% | TK-10 renal 60.6% | ACHN renal 37.8% | CAKI-1 renal 53.5% | MOLT-4 leukemia 17.4%

CN(CCCCCl)P(=O)(OCc1ccc([N+](=O)[O-])o1)C(F)(F)C[C@H](NC(=O)CNC(=O)c1ccc(N=[N+]=[N-])cc1)C(=O)NCCc1ccc(O)cc1 (some centres undefined)
inactive: HCT-15 colon 103% | HT29 colon 86.3% | SNB-19 CNS 94.1% | U251 CNS 69.1% | PC-3 prostate 101% | SK-MEL-5 melanoma 91.3% | UACC-62 melanoma 59.7% | LOX IMVI melanoma 79.3% | SK-MEL-28 melanoma 63.9% | EKVX NSCLC 102% | SN12C renal 95.2% | UO-31 renal 84.7% | TK-10 renal 121% | ACHN renal 106% | CAKI-1 renal 105% | A498 renal 104% | MOLT-4 leukemia 74.7%

C=C1C(=O)O[C@H]2[C@H]1CC/C(Cn1cc(CNC(=O)c3cc4ccccc4[nH]3)nn1)=C\CC[C@@]1(C)O[C@@H]21
active: LOX IMVI melanoma -23.6% | CCRF-CEM leukemia -18.8% | MOLT-4 leukemia 4.74%
inactive: HCT-15 colon 79.8% | HT29 colon 11.4% | SNB-19 CNS 81.5% | U251 CNS 67.6% | PC-3 prostate 70.2% | SK-MEL-5 melanoma 64.4% | UACC-62 melanoma 49.8% | SK-MEL-2 melanoma 59.6% | EKVX NSCLC 86.9% | SN12C renal 59.2% | UO-31 renal 73.4% | TK-10 renal 53% | ACHN renal 55.8% | A498 renal 106%

Cc1ccc(-c2cc3nc(-c4ccccc4)nc(C(Cl)Cl)n3n2)cc1
active: HCT-15 colon -30.4% | HT29 colon -47.1% | SNB-19 CNS -40.1% | U251 CNS -83.5% | PC-3 prostate -76% | UACC-62 melanoma -65.3% | EKVX NSCLC -68% | UO-31 renal -99.7% | TK-10 renal -97.9% | ACHN renal -99.3% | CAKI-1 renal -86.4% | A498 renal -73.8%
inactive: SK-MEL-5 melanoma 83.9% | SK-MEL-28 melanoma 34.6% | SK-MEL-2 melanoma 26.7% | SN12C renal 55.5% | MOLT-4 leukemia 89.3%

COc1ccc(-c2ccc(-c3ccc(C(=N)N)s3)s2)cc1Cl
active: HCT-15 colon -76% | HT29 colon -84% | U251 CNS -86.2% | PC-3 prostate -92% | UACC-62 melanoma -92.1% | SN12C renal -83.7% | TK-10 renal -45.1% | CCRF-CEM leukemia -31.2% | MOLT-4 leukemia -57.3%
inactive: SNB-19 CNS 35.2% | SK-MEL-5 melanoma 67.5% | SK-MEL-28 melanoma 90.1% | SK-MEL-2 melanoma 96.2% | EKVX NSCLC 70.1% | UO-31 renal 81.4% | ACHN renal 16.9% | CAKI-1 renal 68.3% | A498 renal 65.3%
